Measured values published in PubChem BioAssay AID1159580 (chemical genetic matrix, 2015).
Several values for one entry are separate records, joined by “and”; a condition that tells them apart may be missing. Equal values may be shown once. The campaign covered roughly 5,500 compounds. About 2,000 (36%) were called active. Roughly 18% stayed inconclusive and do not appear here. Cut-off read from the data, not from the text of the source: active = normalized growth mostly below about 0.91 (no sharp cut-off); inconclusive = no clear call, values can overlap the other calls; inactive = mostly above about 0.92. Some of the results follow.

Experiment: chemical genetic growth profiling, strain panel (AID 1159580);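 note: tested at 20 µM; growth read once vehicle control cultures reached saturation at 30 °C; 1 = growth at the plate median or of vehicle wells; lower values mean less growth of the strain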
Details: S. cerevisiae deletion strains, growth OD

Measured: normalized growth

CC(=O)OCC(=O)[C@@]1(O)CCC2C3CCC4=CC(=O)CC[C@]4(C)[C@@]3(F)[C@@H](O)C[C@@]21C (stereo partly specified)
inactive: locus YAL021C, strain ccr4, active compounds read low 1.03 | locus YAL026C, strain drs2, active compounds read low 1.01 | locus YAL030W, strain snc1, active compounds read low 1.01 | locus YBL061C, strain skt5, active compounds read low 1.01 | locus YBR009C, strain hhf1, active compounds read low 1.01 | locus YBR021W, strain FUR4, active compounds read low 1.01 | locus YBR023C, strain chs3, active compounds read low 1.03 | locus YBR171W, strain sec66, active compounds read low 1.04 | locus YBR229C, strain ROT2, active compounds read low 1 | locus YBR231C, strain swc5, active compounds read low 0.993 | locus YBR279W, strain paf1, active compounds read low 1.02 | locus YCL011C, strain gbp2, active compounds read low 1.02 | locus YCL016C, strain dcc1, active compounds read low 1.02 | locus YCL029C, strain bik1, active compounds read low 0.995 | locus YCL061C, strain MRC1, active compounds read low 1.02 | locus YCL069W, strain vba3, active compounds read low 1.02 | locus YCR088W, strain abp1, active compounds read low 1.01 | locus YDL005C, strain med2, active compounds read low 1.02 | locus YDL035C, strain GPR1, active compounds read low 0.992 | locus YDL040C, strain nat1, active compounds read low 1 | locus YDL074C, strain BRE1, active compounds read low 1.02 | locus YDL101C, strain DUN1, active compounds read low 1.01 | locus YDL185W, strain tfp1, active compounds read low 0.995 | locus YDL192W, strain arf1, active compounds read low 1 | locus YDR001C, strain nth1, active compounds read low 1.01 | locus YDR069C, strain doa4, active compounds read low 1.01 | locus YDR101C, strain arx1, active compounds read low 0.981 | locus YDR137W, strain rgp1, active compounds read low 1.02 | locus YDR159W, strain sac3, active compounds read low 0.997 | locus YDR162C, strain NBP2, active compounds read low 0.998 | locus YDR195W, strain ref2 1 | locus YDR297W, strain sur2, active compounds read low 1 | locus YDR318W, strain mcm21, active compounds read low 1 | locus YDR334W, strain swr1, active compounds read low 1.03 | locus YDR335W, strain msn5, active compounds read low 1.01 | locus YDR388W, active compounds read low 1 | locus YDR392W, strain spt3, active compounds read low 0.989 | locus YDR502C, strain sam2, active compounds read low 1 | locus YEL003W, strain gim4, active compounds read low 1 | locus YEL037C, strain rad23, active compounds read low 1.01 | locus YEL061C, strain CIN8 (second series), active compounds read low 1.01 | locus YEL061C, strain CIN8, active compounds read low 1 | locus YER015W, strain faa2, active compounds read low 1 | locus YER016W, strain bim1, active compounds read low 1 | locus YER110C, active compounds read low 1 | locus YER111C, strain swi4, active compounds read low 1.02 | locus YER155C, strain BEM2 (second series), active compounds read low 1.01 | locus YER155C, strain BEM2, active compounds read low 1.01 | locus YER167W, strain BCK2, active compounds read low 1.01 | locus YFR010W, strain ubp6, active compounds read low 1.02 | locus YGL078C, strain dbp3, active compounds read low 1.01 | locus YGL086W, strain mad1, active compounds read low 0.989 | locus YGL167C, strain pmr1, active compounds read low 1.01 | locus YGL173C, strain kem1, active compounds read low 1.02 | locus YGL227W, strain vid30, active compounds read low 1.02 | locus YGL240W, strain doc1, active compounds read low 1.01 | locus YGL248W, strain PDE1, active compounds read low 1.01 | locus YGL253W, strain hxk2, active compounds read low 1.01 | locus YGR135W, strain pre9, active compounds read low 1.03 | locus YGR252W, strain gcn5, active compounds read low 1.05 | locus YHR013C, strain ard1, active compounds read low 1.04 | locus YHR027C, strain rpn1, active compounds read low 1.03 | locus YHR030C, strain SLT2, active compounds read low 0.997 and 1.01 | locus YHR079C, strain IRE1 (second series), active compounds read low 1.01 | locus YHR079C, strain IRE1, active compounds read low 0.995 | locus YHR094C, strain hxt1, active compounds read low 1.01 | locus YHR129C, strain ARP1, active compounds read low 1.01 | locus YHR142W, strain chs7, active compounds read low 1.01 | locus YHR200W, strain rpn10, active compounds read low 0.996 | locus YIL066C, strain RNR3, active compounds read low 0.995 | locus YIL073C, strain SPO22, active compounds read low 1.03 | locus YIL125W, strain kgd1, active compounds read low 1 | locus YIR030C, strain dcg1, active compounds read low 0.998 | locus YJL092W, strain hpr5, active compounds read low 1.02 | locus YJL095W, strain BCK1 (second series), active compounds read low 1.01 | locus YJL095W, strain BCK1, active compounds read low 1.03 and 1 | locus YJL115W, strain asf1, active compounds read low 1.03 | locus YJL129C, strain trk1, active compounds read low 1.03 | locus YJL134W, strain LCB3, active compounds read low 1.01 | locus YJL154C, strain vps35, active compounds read low 1.01 | locus YJL164C, strain tpk1, active compounds read low 1.01 | locus YJL166W, strain qcr8, active compounds read low 1.02 | locus YJL168C, strain set2, active compounds read low 1.01 | locus YJL187C, strain SWE1 (second series), active compounds read low 1.01 | locus YJL187C, strain SWE1, active compounds read low 1.01 | locus YJR043C, strain POL32, active compounds read low 0.993
